Sampled rows, rich in hits. Any-hit rate of the full collection: about 19%.
KB-3-1 cytotox: KB-3-1 parental cell cytotoxicity. AID 1347075. KB-3-1 viability, CellTiter-Glo ATP luminescence, 72 h. 400,000 compounds, 1.4% hits. Potency, µM (highest dose often 46.1 µM), most hits filed as cytotoxic; note: nearly all actives have a fitted effect of over 60% in size
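Cytotoxicity measured as CellTiter-Glo luminescence after 72 h at 37 C. Compound titrations were pinned onto drug-naive KB-3-1 parental adenocarcinoma cells grown in DMEM with 10% FBS, and normalized data fitted to concentration-response curves.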
TDP1 cell CPT: DT40-hTDP1 cell growth loss with CPT. chicken DT40 Tdp1-/-;hTDP1 cells + 20 nM CPT, ATP luminescence, 48 h. AID 686979. Potency, µM (top dose mostly 46.2 µM), for inactives: top-dose activity change, negative = growth inhibition, usual class: inhibitors. 420,000 compounds, 12% hits; note: nearly all actives have a fitted effect of over 55% in size
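Chicken DT40 Tdp1-/- cells complemented with human TDP1, 400 cells/well, exposed to compounds plus 20 nM camptothecin for at least 48 h at 37 C; viability read as ATP content by CellTiter-Glo luminescence.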
HT1080 IDH1KD tx: kills HT-1080 cells with IDH1 knockdown | HT-1080 IDH1 knockdown viability, ATP luminescence, 48 h | Potency, µM (titrated, usually from 46.1 µM), inactives show at the highest dose activity, negative = toxicity, usual class: cytotoxic | 360,000 compounds, 2% hits;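 note: 0% = DMSO wells and -100% = cell-free medium wells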
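% activity derives from luminescence (CellTiter-Glo), normalised to DMSO and no-cell wells. HT-1080-IDH1KD cells, 750/well, had 48 h compound exposure at 37 °C.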
KB-V1 cytotox: kills drug-selected multidrug resistant KB-V1 cells | KB-V1 MDR cells viability, CellTiter-Glo, 72 h | Potency, µM (series often up to 46.1 µM), usual class: cytotoxic | 400,000 compounds, 3.4% hits | AID 1347076; note: nearly all actives have a fitted effect of over 60% in size
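Cells of the MDR subline KB-V1 are plated, dosed with compound at multiple concentrations, and incubated 72 h at 37 degrees C; CellTiter-Glo is then added and luminescence read after 10 min.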
HT1080-NT tox: kills 2HG-producing HT-1080-NT fibrosarcoma cells | Potency, µM (doses to about 46.1 µM), for the others: at the top dose activity, negative = less viability, actives largely listed as cytotoxic | HT-1080-NT fibrosarcoma viability, CellTiter-Glo ATP luminescence, 48 h | AID 686970 | 360,000 compounds, 1.6% hits;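 note: NT is the 2HG producing partner of a matched IDH1 knockdown line; 0% = DMSO-treated cells and -100% = media-only wells without cells; nearly all actives have a fitted effect of over 55% in size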
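Viability by CellTiter-Glo luminescence after 48 h compound exposure at 37C of HT-1080-NT cells (750/well, RPMI, 5% FBS). % activity scaled between DMSO wells and medium-only wells, then curve-fitted and categorized by curve class.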
DT40 TDP1 no CPT: qHTS for Inhibitors of human tyrosyl-DNA phosphodiesterase 1 (TDP1): qHTS in cells in absence of CPT; 420,000 compounds, 15% hits; DT40 Tdp1-/- hTDP1 cells, no CPT, ATP luminescence, 48 h; Potency, µM (doses to about 46.2 µM), without a hit: at the top dose activity change, negative = growth inhibition, hits mostly inhibitors; note: nearly all actives have a fitted effect of over 55% in size
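Cells were dispensed at 400 per well, compounds added by pin tool, plates incubated ≥48 hr at 37 °C, then CellTiter-Glo added for 30 min at room temperature before luminescence reading. Line: DT40 Tdp1-/- complemented with hTDP1; camptothecin omitted.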
* hit, by the source's call; i = inactive; u = inconclusive; x = not tested or not shown; [ ] = another dose, or the depositor's remark. Calls come from the whole dose curve; as a rule, active = well fitted curve in the direction sought with a large enough effect; inconclusive = small, poorly fitted or top-dose-only effect, or another doubt; inactive = no such curve, though single readings can be large; an effect the other way counts as inactive or inconclusive. Unless noted, % is set by controls: 0 for no effect and ±100 for the full control effect; potency is the fitted concentration of half-maximal effect.

SMILES	KB-3-1 cytotox	TDP1 cell CPT	HT1080 IDH1KD tx	KB-V1 cytotox	HT1080-NT tox	DT40 TDP1 no CPT
CNc1cc(-c2cnn(CC(C)C)c2)ncn1	i	-23%	11%	i	20%	-25%
COC(=O)C1=C(C)NC(C)=C(C(=O)OC)C1C(=O)OCC(=O)NC1CCCCC1C (configuration not stated)	i	-13%	11%	i	9%	-5%
COc1ccc(NC(=O)C(Cc2c[nH]c3ccccc23)NC(=O)OC(C)(C)C)cc1 (configuration not stated)	i	u	x	u	x	-23%
COCc1c(C(=O)N2CCN(Cc3ccc(C#N)cc3)CC2)oc2ccccc12	u	-30%	-1%	13µM*	-15%	21µM*
COc1ccc(/C=C/c2ccc3c(Br)ccc(O)c3n2)cc1	u	10µM*	-13%	u	-1%	21µM*
CCCc1nc2c(C)cc(Br)cn2c1Cc1ccccc1	i	u	u	i	u	u
CC(=O)c1ccc(N2CCN(C(=O)c3cc(-c4ccncc4)nc4ccc(Br)cc34)CC2)cc1	u	21µM*	-1%	i	-1%	21µM*
O=C(O)c1ccc(S(=O)(=O)NCC2CCCCC2)cc1	i	5%	13%	i	4%	-8%
Cc1cc2c(cc1C)-n1nnnc1C(N1CCN(CC(=O)N3CCCC3)CC1)C(=O)N2 (configuration not stated)	i	-21%	15%	i	22%	-17%
CCOc1ccc(NC(=S)NC(C)CCc2ccccc2)cc1 (configuration not stated)	i	-1%	1%	i	-18%	3%
CCOC(=O)c1c(NC(=O)C2=COCCO2)sc2c1CCN(C(=O)OC)C2	i	u	1%	u	10%	18µM*
CCSc1ccccc1C(=O)N1CCN(c2nc3ccccc3s2)CC1	x	u	x	x	x	15µM*
CCN(CC)CCCC(C)Nc1nccc2c(Cl)cccc12 (configuration not stated)	i	21µM*	u	u	u	u
CC(C)Oc1cccc(C(=O)C2CCCN(C(=O)c3ccnn3C)C2)c1 (configuration not stated)	i	u	0%	u	-5%	21µM*
COc1ccc(NC(=O)CSc2ccc(-c3sc(C)nc3C)nn2)cc1	i	-24%	-24%	u	-15%	u
CN(CC(=O)Nc1cccc(F)c1)C(=O)/C=C/c1ccc2ccccc2n1	i	u	-1%	i	-3%	0%
COc1cc(C(=O)NCCCN2CCCC2=O)cc(Br)c1OCc1ccccc1	i	u	2%	i	-4%[9.24 µM]	18µM*
CN(C)C1CN(Cc2cn(Cc3ccc(C(F)(F)F)cc3)nn2)S(=O)(=O)C1 (configuration not stated)	i	3%	2%	i	9%	-20%
CCOC(=O)c1[nH]c2ccccc2c1NC(=O)c1cc(OC)cc(OC)c1	i	23µM*	x	8.2µM*	x	23µM*
COc1ccccc1CCNC(=O)Cn1ccc2cc(S(=O)(=O)N3CCCCC3)ccc21	i	u	x	i	x	u
O=P(COCCCCCOCP(=O)(c1ccccc1)c1ccccc1)(c1ccccc1)c1ccccc1	i	16µM*	-11%	i	-11%	18µM*
Cc1cnc(C(=O)Nc2ccc(-n3cnnn3)cc2)cn1	i	18µM*	3%	i	6%	u
Cc1ccccc1OCC(=O)Nc1nnc(SCc2cc(=O)n3cc(Cl)ccc3n2)s1	x	-12%	x	x	x	-19%
COc1ccccc1NC(=O)c1cc2c(CO)cnc(C)c2oc1=Nc1ccccc1	i	u	17%	u	16%	8.2µM*
COc1ccccc1NC(=O)C1=C(C)Nc2nc3ccccc3n2C1c1cccc(Br)c1 (configuration not stated)	i	u	x	i	x	u
SMILES	KB-3-1 cytotox	TDP1 cell CPT	HT1080 IDH1KD tx	KB-V1 cytotox	HT1080-NT tox	DT40 TDP1 no CPT
Cn1nc(C(C)(C)C)cc1NC(=O)Nc1cc(Cl)cc(Cl)c1	i	16µM*	u	i	16µM*	u
CC(=O)Nc1c(C)nn(-c2ccccc2)c1N1CCC(C(=O)Nc2ccccc2C(F)(F)F)CC1	x	-17%	x	x	x	-20%
c1ccc(C(c2ccccc2)c2noc(CN3CCN(CC4CC4)CC3)n2)cc1	i	15µM*	-14%	i	-3%	u
CCOCc1c(C(=O)Nc2ccc3nc(N4CCOCC4)sc3c2)oc2ccccc12	u	21µM*	-10%	21µM*	-2%	u
Cc1ccc(CN(Cc2cccn2-c2nnc(N3CCCC3=O)s2)C(=O)Nc2ccc(F)cc2)cc1	i	u	x	i	x	u
COc1ccc(-c2cc(Cl)cc3c(=O)c4ccccc4n(C)c23)cc1F	i	18µM*	16%	i	6%	21µM*
O=C(NCCN1C(=O)S/C(=C\c2ccccc2)C1=O)c1cc(S(=O)(=O)N2CCOCC2)c(Cl)cc1Cl	i	21µM*	-14%	u	-11%	4.1µM*
Cc1cc(CCNC=O)c(C)c2c1sc1ccccc12	16µM*	2%	-10%	16µM*	-6%	0%
O=C1C2C3C=CC(CC3)C2C(=O)N1c1ccc(Br)cc1 (configuration not stated)	i	-13%	-1%	i	-1%	-16%
Cc1cc(C)c(S(=O)(=O)Nc2cccc3nsnc23)c(C)c1	18µM*	-6%	0%	15µM*	-1%	u
CCOC(=O)c1scc(-c2ccc(C)cc2)c1S(=O)(=O)N1CCN(c2ccccc2)CC1	i	13µM*	x	i	x	8.2µM*
COc1ccc(CNC(=O)CCS(=O)(=O)c2cc3c4c(c2)CCN4C(=O)CC3)cc1OC	i	-4%	x	i	x	3%
CCOc1ccccc1NC(=O)c1cc(C(=O)c2cc(OC)ccc2O)coc1=N	i	-21%	1%	12µM*	-3%	u
CCCCNC(=O)CN1CCN(c2ccc(NC(=O)c3ccc(OC)cc3)cc2C(=O)O)CC1	i	-2%	x	i	x	5%
Cc1ccc(CCNC(=O)CNS(=O)(=O)c2ccc3nc(C)sc3c2)cc1	i	5%	-3%	i	13%	11%
O=C1CC(Sc2nnc(-c3ccccc3)o2)C(=O)N1c1ccccc1 (configuration not stated)	i	2.9µM*	-6%	i	-2%	4.6µM*

From PubChem
